# Assay results: PubChem BioAssay AID1259397 (Fisher Drug Discovery Resource Center, 2018)
# Values joined by “and” are separate entries in the source; they are usually repeats but may differ in a detail not shown here. Equal values may be shown once. About 230 (0.18%) of roughly 130,000 compounds were called active.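 The calls were made as follows: active = inhibition of cGAS enzyme activity at or above 60%; inactive = the rest.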 The list comes from a sample in which actives are over-represented; it also holds similar structures and randomly drawn compounds. Where a structure was tested more than once in an assay, its records may differ in their call.
# Biological target: Cyclic GMP-AMP synthase (Mus musculus) (UniProt Q8C6L5)
# Sequence (Q8C6L5 whole entry, looked up): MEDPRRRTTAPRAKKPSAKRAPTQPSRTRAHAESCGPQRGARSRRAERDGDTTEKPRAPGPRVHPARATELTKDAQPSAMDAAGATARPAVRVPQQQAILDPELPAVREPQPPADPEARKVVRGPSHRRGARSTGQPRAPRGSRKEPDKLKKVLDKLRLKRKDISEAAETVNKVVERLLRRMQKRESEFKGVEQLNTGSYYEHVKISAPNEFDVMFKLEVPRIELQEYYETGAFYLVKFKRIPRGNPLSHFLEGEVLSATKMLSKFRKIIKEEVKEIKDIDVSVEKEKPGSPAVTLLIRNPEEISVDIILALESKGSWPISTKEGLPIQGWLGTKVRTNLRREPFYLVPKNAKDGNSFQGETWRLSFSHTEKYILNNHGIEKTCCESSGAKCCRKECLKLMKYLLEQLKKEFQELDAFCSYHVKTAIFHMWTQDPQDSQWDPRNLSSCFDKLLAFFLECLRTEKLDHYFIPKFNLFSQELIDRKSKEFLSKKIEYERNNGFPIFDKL
# Experiment: inhibitors of Mus musculus cyclic GMP-AMP synthase, initial high-throughput assay, cell-free, RapidFire MS (AID 1259397);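 also: enzyme stimulated by 45 bp dsDNA with ATP and GTP substrates; cGAMP share of summed cGAMP plus half ATP and half GTP signals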
# Details: recombinant mouse cGAS, cGAMP by RapidFire MS; at 12.5 µM; stronger effect = higher value
row,Structure (SMILES),inhibition
1,COC(=O)C[C@H]1[C@]2(C)C[C@@]34OC5(C)OC6(C(OC(C)=O)[C@@]3(OC(C)=O)[C@H]2OC(C)=O)C2CC(=O)O[C@@H](c3ccoc3)[C@]2(C)CCC6(O5)[C@]14C (stereo not given in full),1.62% (inactive)
2,C#CC(CC)(CC)NC(=O)c1ccc(S(C)(=O)=O)cc1,1.64% (inactive)
3,CC1(C(=O)NS(=O)(=O)c2cccc(OC(F)F)c2)CCN1C(=O)COc1ccc(Cl)cc1 (stereo not given),-4.55% (inactive)
4,Cc1cccc(Nc2ncccc2C(=O)NCc2ccccn2)c1C,1.13% (inactive)
5,Cc1c(C(=O)NCc2cccs2)sc(=O)n1Cc1ccccc1C(F)(F)F,-4.53% (inactive)
6,COc1cc(NC(=O)[C@@H](C)N2Cc3ccc(NCC(C)C)nc3C2=O)cc(OC)c1,7.27% (inactive)
7,O=C1NC(=S)SC1=Cc1ccccc1F,62.6% (active)
8,Cc1cn2c3c(=O)n(CCc4ccccc4)c(=O)n(C)c3nc2n1CCOCCO,-7.78% (inactive)
9,CCc1ccc(C(=O)NNC(=S)Nc2sc(CC)cc2C(=O)OC)s1,-2.22% (inactive)
10,CCC1(C)Cc2ccccc2-c2nc3[nH][nH]c(=S)n3c(=O)c21 (stereo not given),15% (inactive)
11,CCOc1cn2c(cc1=O)C(=O)N(CCNC(=O)c1ccc(C)cc1)CC2,-4.57% (inactive)
12,C=Cc1c(C)c2[n-]c1=Cc1[n-]c(c(CC)c1C)C=c1[n-]c3c(c1C)C(O)=C(C(=O)O)C=3c1[n-]c(c(C)c1CCC(=O)O)C=2.[Cu],97.2% (active) and -3.92% (inactive)
13,COc1ccc(-c2csc(=Nc3cc(OC)cc(OC)c3)n2NC(=O)C(C)Oc2ccc(Cl)cc2C)cc1 (stereo not given),1.02% (inactive)
14,N#CC(Cc1ccccc1)NC(=O)/C=C/c1ccccc1Br (stereo not given),8.15% (inactive)
15,Cc1ncc(-c2c(-c3ccccc3)ncn2Cc2csc(N)n2)[nH]1,-18.8% (inactive)
16,O=C(O)CCCc1ccc(Br)s1,92.3% (active)
17,C=CCSc1nc2ccccc2n1CCO,-7.69% (inactive)
18,CCCOc1ccc(C(=O)NNC(=O)c2ccc[nH]c2=O)cc1,2.97% (inactive)
19,O=C(CCc1nc2ccccc2s1)NC1CCN(Cc2ccccc2)C1 (stereo not given),-1.33% (inactive)
20,O=C(NCCC(F)(F)F)c1csc(N2CCN(Cc3ccccc3)C2=O)n1,-6.72% (inactive)
21,Cc1ccc(C(=O)N2CCCC(C(=O)NC3C4CCc5ccccc5C43)C2)cc1 (stereo not given),-4.85% (inactive)
22,Cc1nn(C)c(C)c1C(=O)N(C)Cc1ccc(Cl)cc1,-0.861% (inactive)
23,Cc1c(C)c(C)c(C(=O)C2CCN(C(=O)CC3NC(=O)NC3=O)CC2)c(C)c1C (stereo not given),-1.46% (inactive)
24,Cc1ccc(NC(=O)CN2Cc3ccccc3CC2C(N)=O)cc1 (stereo not given),-6.79% (inactive)
25,O=C(O)CCCc1ccccc1,0.216% (inactive) and -7.46% (inactive) and -8.15% (inactive)
26,CS(=O)(=O)c1ccc(CN2CCN3C(C(=O)N4CCOCC4)=COC3=NC2=O)cc1,62.5% (active)
27,CC(Cn1ccnc1)NS(=O)(=O)c1ccccc1 (stereo not given),-2.43% (inactive)
28,CCC(=O)N1CCN(c2ccc(Cl)cc2NC(=O)c2cccs2)CC1,-6.87% (inactive)

row,Structure (SMILES),inhibition
1,COC(=O)NC(C)C(=O)NCc1cccnc1Oc1c(C)cccc1C (stereo not given),-19.5% (inactive)
2,O=C(NCC1(c2ccc(F)cc2)CCCC1)C1CCN(C(=O)C2CC2)CC1,0.199% (inactive)
3,COc1ccccc1-c1n[nH]c(=S)n1-c1ccc(C)cc1,-2.19% (inactive)
4,CCC(c1nnc(SC(C)C(N)=O)n1Cc1ccccc1)N(C)C (stereo not given),-4.22% (inactive)
5,Cc1cc(-n2cnnc2)ncc1-c1ccc(O)cc1,-7.05% (inactive)
6,C=CCNC(=O)c1cccnc1-c1ccc(OC)c2ncccc12,-6.67% (inactive)
7,CCC1CCC(N(CC(=O)NC(C)C(=O)N(C)C)C(C)c2ccc(F)cc2)CC1 (stereo not given),-8.3% (inactive)
8,CCCNC(=O)C1(C)CCCN(Cc2c(C)nn(-c3ccccc3)c2C)C1 (stereo not given),-6.24% (inactive)
9,CN(C)/C=C(\C(=O)c1ccc(Cl)c(Cl)c1)c1nnnn1-c1ccccc1,-2.94% (inactive)
10,O=C(C=Cc1ccsc1)N1CCN(S(=O)(=O)c2cc(F)ccc2F)CC1,-8.87% (inactive)
11,CN(C)c1ccc(N2CC(=O)C(c3nc(-c4cccc(Cl)c4)cs3)C2=N)cc1 (stereo not given),-4.69% (inactive)
12,N#Cc1ccc(C2=CSC3=NS(=O)(=O)CCN23)cc1,-8.31% (inactive)
13,CC(N)=C(C#N)C(=O)COC(=O)C12CC3CC(CC(Br)(C3)C1)C2,-14% (inactive)
14,Cc1[nH]n(-c2nc(O)c(C)c(=O)[nH]2)c(=O)c1CCO,-3.37% (inactive)
15,CCN(CC(=O)NC(C)(C)C)c1cc(Cl)nc(N)n1,-6.72% (inactive)
16,COc1ccc(NC2CCCN(c3nc(C(F)(F)F)nc(C)c3C)C2)cc1 (stereo not given),-21.1% (inactive)
17,CC1CN(Cc2ccccc2F)CCO1 (stereo not given),-0.301% (inactive)
18,N#Cc1ccc(F)c(COC(=O)c2cncc(Br)c2)c1,6.6% (inactive)
19,CC(C)(C)CN(CCO)Cc1ncc(C(C)(C)C)o1,-4.58% (inactive)
20,COC(=O)c1ccc(-c2nc(CN3CCN(C(=O)c4cccc(OC)c4)CC3)c(C)o2)cc1,-3.22% (inactive)
21,Cc1ccc(-c2cnc(C(O)c3cccc(C)c3C)[nH]2)cc1 (stereo not given),-3.19% (inactive)
22,COc1ccc(NC(C)=O)cc1S(=O)(=O)Oc1ccc2c(c1)CCC2,-14.7% (inactive)
23,CCn1ccc(C(=O)NCc2cccnc2Oc2ccc(C)nc2)n1,4.9% (inactive)
24,Oc1c(Cl)cc(Cl)c(Cl)c1Cc1c(O)c(Cl)cc(Cl)c1Cl,92.7% (active) and 36.7% (inactive)
25,CC(C(=O)N1CCCC1)N1CCOC(CN(C)C)C1 (stereo not given),-1.48% (inactive)
26,Cc1ccc(NC(=O)CN2CCCN(c3ccc(C(F)(F)F)cn3)CC2)cc1,-2.92% (inactive)
27,CC(C)c1cc(C2CCN(C(=O)CN3CCOC3=O)CC2)[nH]n1,-25.2% (inactive)
